# TDP1 cell noCPT: qHTS for Inhibitors of human tyrosyl-DNA phosphodiesterase 1 (TDP1): qHTS in cells in absence of CPT; Potency, µM (highest dose often 46.2 µM), for the others: at the highest dose activity change, negative = growth inhibition, usual class: inhibitors; DT40 Tdp1-/- hTDP1 cells, no CPT, ATP luminescence, 48 h; 420,000 compounds, 15% hits; further: nearly all actives have a fitted effect of over 55% in size
#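 Growth kinetics read by CellTiter-Glo luminescence after ≥48 hr at 37 °C. Cells: DT40 Tdp1-/- stably carrying human TDP1, 400 per well, compound exposure in the absence of CPT (DMSO vehicle).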
# TDP1 inh: qHTS Assay for Inhibitors of Tyrosyl-DNA Phosphodiesterase (TDP1) | 350,000 compounds, 0.28% hits | AID 485290, 2010 | Potency, µM (series often up to 130 µM), for inactives: at the highest dose activity change, negative = inhibition, hits mostly inhibitors | recombinant TDP1, AlphaScreen DNA substrate cleavage | Tyrosyl-DNA phosphodiesterase 1 (Homo sapiens), Q9NUW8; further: nearly all actives have a fitted effect of over 40% in size
#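 Steps: enzyme plus compound, 15 min RT; add biotin/phosphotyrosine-FITC oligonucleotide (15 nM final), react 5 min; add donor/acceptor beads (10 ug/ml final), 10 min; read AlphaScreen. Tdp1 at 1 nM final.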
# Gal4-VP16 FLuc: VP16 counterscreen qHTS for inhibitors of ROR gamma transcriptional activity; Drosophila S2 Gal4-VP16 UAS-luciferase, luminescence, 20 h; Potency, µM (series often up to 53.6 µM), inactives show top-dose activity, negative = inhibition, actives largely listed as inhibitors; 310,000 compounds, 3.5% hits;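 further: Gal4-VP16 expression switched on by copper sulfate through the metallothionein promoter; nearly all actives have a fitted effect of over 50% in size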
# DT40 TDP1 CPT: qHTS for Inhibitors of human tyrosyl-DNA phosphodiesterase 1 (TDP1): qHTS in cells in presence of CPT. 420,000 compounds, 12% hits. Potency, µM (top dose mostly 46.2 µM), inactives show at the highest dose activity change, negative = growth inhibition, actives largely listed as inhibitors. chicken DT40 Tdp1-/-;hTDP1 cells + 20 nM CPT, ATP luminescence, 48 h; further: nearly all actives have a fitted effect of over 55% in size
#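 Chicken DT40 Tdp1-/- cells stably complemented with human TDP1 were seeded at 400 cells/well in medium containing 20 nM camptothecin, exposed to pin-transferred compounds, and grown at 37 °C for at least 48 hr. Viability was read as ATP luminescence.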
# RORg inh: qHTS for inhibitors of ROR gamma transcriptional activity; Potency, µM (titrated, usually from 53.6 µM), for the others: at the top dose activity change, negative = inhibition, most hits filed as inhibitors; Nuclear receptor ROR-gamma (Mus musculus), P51450; Drosophila S2 Gal4-RORgamma UAS-luciferase reporter, 20 h; 310,000 compounds, 5.4% hits; further: nearly all actives have a fitted effect of over 60% in size
# Target sequence (P51450 whole entry, looked up, the tested form may be a part): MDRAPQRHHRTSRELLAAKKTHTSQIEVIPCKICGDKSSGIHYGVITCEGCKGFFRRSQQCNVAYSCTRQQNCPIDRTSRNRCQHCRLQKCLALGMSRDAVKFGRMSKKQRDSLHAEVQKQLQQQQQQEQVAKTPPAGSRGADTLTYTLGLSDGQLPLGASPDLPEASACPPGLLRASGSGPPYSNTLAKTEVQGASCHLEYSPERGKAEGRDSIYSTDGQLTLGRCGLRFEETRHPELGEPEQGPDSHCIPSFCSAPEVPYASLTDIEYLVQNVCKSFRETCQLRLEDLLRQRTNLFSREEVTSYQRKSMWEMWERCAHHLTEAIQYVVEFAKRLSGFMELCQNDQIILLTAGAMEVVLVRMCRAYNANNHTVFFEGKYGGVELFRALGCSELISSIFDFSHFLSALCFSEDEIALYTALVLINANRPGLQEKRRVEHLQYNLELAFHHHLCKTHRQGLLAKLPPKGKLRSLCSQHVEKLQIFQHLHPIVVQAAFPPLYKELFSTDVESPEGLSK
#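 Drosophila S2 cells stably expressing Gal4-DBD/mouse RORγ fusion under metallothionein promoter plus UAS-luciferase; compound 1 h, then 700 uM CuSO4 induction for 20 h at ambient temperature; inhibition read as reduced luminescence.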
# An asterisk follows results filed as active; ? = inconclusive; . = no result given; [ ] = dose if it differs, or a comment. In the library only some 19% were active in any assay of this set; here they are far more common. The call rests on the fitted dose curve; in most records, active means well fitted curve in the direction sought with a large enough effect; inconclusive means small, poorly fitted or top-dose-only effect, or another doubt; inactive means no such curve, though single readings can be large; an effect the other way counts as inactive or inconclusive. On the % scale 0 is the no-effect control and ±100 the full control effect; potency means the concentration at half of the fitted maximal effect.
SMILES,TDP1 cell noCPT,TDP1 inh,Gal4-VP16 FLuc,DT40 TDP1 CPT,RORg inh
CCSc1nc2c(c(=O)n(C)c(=O)n2C)n1Cc1ccc(Cl)cc1,18µM*,.,.,21µM*,.
Cc1cccc(C(=O)Nc2c(C(=O)NCc3ccc(Cl)cc3)sc3nc(C)cc(C)c23)c1,26µM*,-2%,.,16µM*,.
Cc1ccccc1-n1c(=O)c2ccccc2n2cnnc12,0%,6%,0%,-29%,-5%
COc1ccc(-c2[nH]c3ccccc3c2SCCNC(=O)c2ccc(S(=O)(=O)N(C)C)cc2)cc1,2.6µM*,12%,.,3.3µM*,.
Cc1cccc(C)c1NC(=O)CNCC(=O)N(C)C,0%,5%,5%,-1%,-10%
O=C(C=P(c1ccccc1)(c1ccccc1)c1ccccc1)c1ccccc1-c1ccccc1C(=O)C=P(c1ccccc1)(c1ccccc1)c1ccccc1,0.58µM*,.,.,0.73µM*,.
CCSCCc1nnc(NC(=O)Nc2cccc(C(F)(F)F)c2)s1,2.3µM*,0%,18µM*,4.1µM*,?
Cc1cccc(CSc2ncc(CO)n2C)c1,?,5%,-1%,-11%,22%
CCOC(=O)/C(C#N)=N/Nc1ccc(S(=O)(=O)N2CCc3ccccc32)cc1,?,8%,-25%,?,?
CCC1(c2ccccc2)NC(=O)N(CC(=O)NNC(=O)CCN2CCN(c3ccccc3)CC2)C1=O (stereo not given),-17%,.,.,-21%,.
O=C(NCc1ccccc1)c1c2c(nc3ccccc13)C(=O)N(C1CCCCC1)C2,18µM*,3%,.,16µM*,.
Cc1cc(C)cc(OCC(=O)N2CCC(c3nc4ccccc4o3)CC2)c1,16µM*,4%,.,?,.
COc1ccc(Cc2nnc(N)s2)cc1OC,13%,-1%,6%,15%,-5%
Cc1nc(NCc2cnn(C)c2C)sc1-c1ccn(CC2COc3ccccc3O2)n1 (stereo not given),?,.,.,-6%[9.04 µM],.
CCOc1ccc(Cl)cc1CSc1n[nH]c(CC)n1,?,-2%,-3%,?,9%
Cc1cc(C)nc(N2CCN(C(=O)CCC(=O)Nc3nnc(C(C)C)s3)CC2)n1,-20%,2%,7%,1%,8%
CCOC(=O)N1CCN(C(=O)c2ccc3c(=O)n(CCc4ccccc4)c(=S)[nH]c3c2)CC1,-30%,4%,0%,-18%,7.1µM*
Cc1ccc(NC(=S)N(CCN(C)C)C(C)c2ccco2)cc1C (stereo not given),?,0%,?,18µM*,19%
c1cc2c(cc1Nc1nc(-c3ccc4c(c3)OCO4)cs1)OCCO2,-26%,6%,?,?,?
CCOC(=O)c1ccc(N2C(=O)c3[nH]nc(-c4ccc(OCC)cc4)c3C2c2cccs2)cc1 (stereo not given),3.7µM*,2%,.,7.3µM*,.
O=C(NC1CCCCCC1)c1ccc(CS(=O)c2cccc(Cl)c2)o1 (stereo not given),?,0%,.,?,.
CCn1c(=O)cc(OCC(=O)Nc2cc(OC)c(OC)c(OC)c2)c2ccccc21,?,0%,.,15µM*,.
CC1CN(CCCCSc2ccc(Cl)cc2)CC(C)O1 (stereo not given),?,.,1%,21µM*,-7%[1.91 µM]
CCOC(=O)c1cnc2c(ccc3ccccc32)c1NCCN(C)C,?,.,-1%,?,13%
Cc1nc(Sc2ccc(Cl)cc2)c(C#N)c(C)c1[N+](=O)[O-],10µM*,10%,-4%,?,-35%
SMILES,TDP1 cell noCPT,TDP1 inh,Gal4-VP16 FLuc,DT40 TDP1 CPT,RORg inh
O=C(CCN1C(=O)c2ccccc2S1(=O)=O)Nc1ccccc1F,24%,5%,.,-9%,.
Cc1cc(CNC(=O)C(C)n2nc(C)c([N+](=O)[O-])c2C)c2ccccc2n1 (stereo not given),?,4%,14%,6%,4%
CC1CC(C)CN(C(=O)COC(=O)CN2C(=O)c3ccccc3C2=O)C1 (stereo not given),7%,0%,.,5%,.
C#CCN(C[C@@H]1[C@@H](OC(=O)NCc2ccc(OC)c(OC)c2)[C@@H](OC(=O)NCc2ccc(OC)c(OC)c2)CN(C(=O)OC(C)C)N1C(=O)OC(C)C)S(=O)(=O)c1ccc(C)cc1,9.2µM*,.,.,12µM*,.
C=C(C(=O)c1ccccc1)C(C)C(=C)C(=O)c1ccccc1,5.8µM*,-5%,11µM*,5.8µM*,13µM*
CCOC(=O)c1cnc2c(ccc3ccccc32)c1Nc1cccc(Cl)c1,-20%,-3%[12.3 µM],.,-5%,.
CCOC(=O)C1CCCN(C(=S)Nc2ccc(S(=O)(=O)N3CCOCC3)cc2)C1 (stereo not given),16µM*,1%,.,?,.
O=c1oc2ccccc2nc1/C=C(\O)c1ccccc1,?,.,3%,?,-21%
O=C(/C=C/c1c(Cl)cccc1Cl)NCCc1ccccc1,?,-4%,-4%,?,-5%
c1ccc(-c2csc(Nc3ccc4c(c3)OCCO4)n2)cc1,?,5%,?,15µM*,-44%
CCCCC1NC(=S)N(C2CCCCC2)C1=O (stereo not given),?,0%,?,?,13µM*
Nc1nccc(/C=C/c2c(F)cccc2Cl)n1,-5%,3%,-5%[10 µM],-3%,-26%
CC(C)(C)OC(=O)C[C@H]1C/C=C\C[C@@H](CC(=O)N(CCO)Cc2ccccc2)C(=O)NC[C@@H](c2ccccc2)OC1=O,18µM*,2%,.,?,.
Cc1ccc(S(=O)(=O)N2CCOCC2)cc1NC(=O)Cn1nnc(-c2ccccc2)n1,-23%,.,.,-19%,.
N#CC1=C(N)N(c2ccccc2)C(c2cccc([N+](=O)[O-])c2)C1(C#N)C#N (stereo not given),16µM*,7%,-20%,?,36%
Cc1ccc(C)c(CN2C(=O)c3ccccc3S(=O)(=O)c3ccc(C(=O)NCCC4=CCCCC4)cc32)c1,?,7%,.,?,.

# Assay outcomes deposited in PubChem BioAssay by National Center for Advancing Translational Sciences (NCATS).
